# In PubChem BioAssay AID1117264 (The Scripps Research Institute Molecular Screening Center, 2014):
# Screen size: about 89,000 compounds; about 440 (0.49%) were called active.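 The calls were made as follows: active = inhibition above the mean inhibition across all screened compounds plus 3 SD (cut at about 11% in these data); inactive = the rest.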 Only a selection was taken, and actives are over-represented in it overall.
# Molecular target: RNA-editing ligase 1, mitochondrial (Trypanosoma brucei brucei) (UniProt P86926)
# Sequence (P86926 whole entry, looked up): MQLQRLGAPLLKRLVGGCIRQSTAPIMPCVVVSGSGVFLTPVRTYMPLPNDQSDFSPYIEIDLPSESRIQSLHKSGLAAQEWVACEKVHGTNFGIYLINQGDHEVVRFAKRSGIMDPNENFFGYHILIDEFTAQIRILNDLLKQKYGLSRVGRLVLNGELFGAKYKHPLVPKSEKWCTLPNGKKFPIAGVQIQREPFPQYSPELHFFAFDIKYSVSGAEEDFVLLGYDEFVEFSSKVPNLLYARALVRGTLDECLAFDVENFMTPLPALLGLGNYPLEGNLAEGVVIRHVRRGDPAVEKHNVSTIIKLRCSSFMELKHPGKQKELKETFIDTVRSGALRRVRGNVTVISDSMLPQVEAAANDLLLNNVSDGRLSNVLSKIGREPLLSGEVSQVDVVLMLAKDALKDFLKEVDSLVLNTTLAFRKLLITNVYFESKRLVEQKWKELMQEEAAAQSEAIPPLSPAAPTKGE
# Experiment: TbREL1 RNA ligase inhibitors, primary screen, biochemical, FRET fluorescence (AID 1117264);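 also: 0% = plate median of test wells and 100% = NSC42067 control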
# Details: TbREL1 RNA ligation, at 9.66 µM, active compounds read high
row,Compound,inhibition
1,COc1ccccc1NC(=S)N1CCC(NC(=O)C23CC4CC(CC(C4)C2)C3)CC1,-2.86% (inactive)
2,Cc1cc(NC(=O)CN2C(=O)NC(C)(CCc3ccccc3)C2=O)no1 (stereo not drawn),0.2% (inactive)
3,CC(=O)Nc1ccc(-c2csc(NC=C3C(=O)OC(C)(C)OC3=O)n2)cc1,0.47% (inactive)
4,CCCCCn1c(=O)[nH]c2cc(C(=O)NCCCN3CCCCC3C)ccc2c1=O (stereo not drawn),11.5% (active)
5,C[C@H](NC(=O)c1[nH]cnc1C(=O)Nc1nccs1)c1ccccc1,2.49% (inactive)
6,Cc1c(S(=O)(=O)NC(C)c2ccccc2)c(=O)n(C)c(=O)n1C (stereo not drawn),0.77% (inactive)
7,O=C(COC(=O)/C=C/c1ccc2c(c1)OCO2)NC1CCS(=O)(=O)C1 (stereo not drawn),-1.84% (inactive)
8,COCCCn1c(SCC(=O)Nc2oc(C)c3c(C)n[nH]c(=O)c23)nc2sc3c(c2c1=O)CCC3,-6.64% (inactive)
9,CC(C)Cc1nnc(NC(=O)CN2C(=O)NC3(CCCCC3)C2=O)s1,4.69% (inactive)
10,Nc1ccc2nc3c(=O)[nH]c(=S)[nH]c3nc2c1,50.5% (active)
11,CC(C)C[C@@H](CO)N1CCN(Cc2ccc(O)cc2)CCC1=O,-1.07% (inactive)
12,COC(=O)C1=C(C)N(Cc2cccc(C(F)(F)F)c2)C(=NCc2ccccc2)NC1c1ccc(Cl)cc1 (stereo not drawn),10.5% (inactive)
13,Cc1nc2ccc(C(=O)N3CCN(C(=O)C(C)(C)C)CC3)cc2n1C1CCCC1,-0.3% (inactive)
14,Cn1ccnc1SCC(=O)Nc1ccc2c(c1)OCCO2,2.46% (inactive)
15,CCOC(=O)C1C(c2ccc(O)cc2)NC(=O)NC1(O)C(F)(F)F (stereo not drawn),-0.27% (inactive)
16,CN1CCC(=NNC(=O)c2ccc(N(Cc3ccc(Cl)cc3)S(C)(=O)=O)cc2)CC1,0.47% (inactive)
17,COCc1c(N)c(C)nc(Cl)c1C#N,11.8% (active)
18,Cc1cccc(C)c1NC(=O)C(c1cccc(F)c1)N1CCN(C)CC1 (stereo not drawn),-2.52% (inactive)
19,O=C(NCc1ccccc1)C1CCN(C(=O)Cc2ccccc2)CC1,0.8% (inactive)
20,Cc1cccc(NC(=S)NC23CN4CN(CN(C4)C2)C3)c1,-3.73% (inactive)
21,C=CCNC(=S)NNC(=O)c1cc(Cl)ccc1OC,-1.18% (inactive)
22,CCn1c(=S)sc2c(=O)n(CC(=O)Nc3ccc(OC)cc3)c(C)nc21,-1.47% (inactive)

row,Compound,inhibition
1,CCC(C(=O)OC)n1cnc2scc(-c3ccc(C)cc3)c2c1=O (stereo not drawn),2.37% (inactive)
2,CC(=O)c1c(C)oc2ccc(NS(=O)(=O)c3ccc(C(=O)O)cc3)cc12,2.43% (inactive)
3,Nn1c(SCC(=O)NC2CCCc3ccccc32)nnc1C1CC1 (stereo not drawn),0.24% (inactive)
4,Cc1cc(C)nc(NC(=S)N2CCN(c3ccc(C(F)(F)F)cn3)CC2)c1,-3.25% (inactive)
5,O=C(Nc1nc(-c2ccco2)c(-c2ccco2)s1)c1ccco1,51.5% (active)
6,Cc1nc(C)c(C(=O)Nc2cccc(C)c2C)o1,-2.18% (inactive)
7,O=C(CSc1nccn1-c1cccc(F)c1)NC1CCCC1,-3.03% (inactive)
8,O=C(NC1CCC(O)CC1)c1ccccc1OCc1ccc(F)cc1 (stereo not drawn),-4.15% (inactive)
9,O=c1[nH]c(=O)c2nc3ccccc3nc2[nH]1,-0.15% (inactive)
10,Cc1ccc(C(=O)NCC(=O)NCc2cc(=O)n(C)c(=O)n2C)cc1,1.66% (inactive)
11,Cc1ccc2c(c1)nnc1nnc(SCC(=O)O)n12,1.61% (inactive)
12,CNc1nc(Nc2ccc(C)c(Cl)c2)nc(N)c1[N+](=O)[O-],13.4% (active)
13,Cc1cc(=O)[nH]c(SCC(=O)Nc2ccc(Cl)cc2C)n1,6.53% (inactive)
14,Cc1ccc(Cn2c(C)c(C(=O)NCc3ccccc3C(F)(F)F)sc2=O)cc1,0.6% (inactive)
15,Cc1cc(C)c(OCC(=O)N(Cc2cccs2)C2CCS(=O)(=O)C2)c(C)c1 (stereo not drawn),2.35% (inactive)
16,O=C(NN=Cc1ccc([N+](=O)[O-])cc1)C1CC1,-3.07% (inactive)
17,Cc1cccc(Nc2nnc(SCC(=O)c3c(N)n(C4CC4)c(=O)[nH]c3=O)s2)c1C,1.72% (inactive)
18,COc1cc(/C=C/C(=O)n2cnc3ccccc32)cc(OC)c1OC,12% (active)
19,Cc1cccc(C(=O)Nc2ccc3c(c2)C(=O)N(CC(C)C)C3=O)c1,5.77% (inactive)
20,COc1ccc(N2C(=O)CC(Nc3ccc(F)cc3)C2=O)c([N+](=O)[O-])c1 (stereo not drawn),-1.86% (inactive)
21,Cc1ccnc(NC(=O)c2ccco2)n1,2% (inactive)
22,Cc1c(Cl)cccc1NC(=O)NCCCN1CCCC1=O,5.26% (inactive)

row,Compound,inhibition
1,Cc1cccc(N2CCN(C(c3ccccc3)c3nnnn3CC3CCCO3)CC2)c1C (stereo not drawn),-2.64% (inactive)
2,S=C(NCc1ccco1)NCc1ccccc1Cl,-2.97% (inactive)
3,Cc1cc(C)cc(NC(=O)NC2CCCCCCC2)c1,4.83% (inactive)
4,CCOC(=O)COc1cc(OCC(=O)OCC)c2c(=O)cc(-c3ccccc3)oc2c1,2.07% (inactive)
5,CCc1ccc(CN2C(=O)c3ccccc3C2C(=O)NCC2CCCO2)cc1 (stereo not drawn),-0.89% (inactive)
6,COC(=O)c1cc(S(=O)(=O)N2CCN(C(=O)C3CCCO3)CC2)cn1C (stereo not drawn),0.88% (inactive)
7,CCCCn1nnnc1C(c1ccccc1)N1CCN(c2ccccc2OC)CC1 (stereo not drawn),0.09% (inactive)
8,Cc1nnsc1C(=O)Nc1cccc(Cl)c1C,11.4% (active)
9,COc1ccc(C2COC(=O)C2=N)c(NC(=O)c2ccccc2)c1 (stereo not drawn),-1.11% (inactive)
10,COc1ccc(NC(=O)CN(C)C(=O)CNC(=O)C2CCCCC2)cc1,-1.04% (inactive)
11,CCC(C)NCC(=O)Nc1ccc([N+](=O)[O-])cc1C(=O)Nc1ccccc1F (stereo not drawn),1.57% (inactive)
12,Cc1cc(=O)oc2cc(OCC(=O)Nc3nnc(C4CC4)s3)ccc12,4.82% (inactive)
13,CC[C@@H](C)[C@@H]1CN([C@@H](C)CN2CCC[C@H]2CN2C(N)=NC[C@H]2C(C)C)C(=N)N1CCc1ccc(Cl)c(Cl)c1,14% (active)
14,CCOC(=O)[C@H]1[C@H]2COc3ccc(Cl)cc3[C@@H]2N2C(=O)c3cc(C)ccc3NC(=O)[C@@]12C,-1.49% (inactive)
15,COc1cc(/C=C/C(=O)OCC(=O)NC2CC2)cc(OC)c1OC,8.18% (inactive)
16,CCNC(=O)N1CCCC(C(=O)c2ccc(-c3ccccc3)cc2)C1 (stereo not drawn),-3.04% (inactive)
17,Cc1ccc(-n2c(SCC(=O)Nc3cccc4ccccc34)nnc2-c2ccccn2)cc1,2.33% (inactive)
18,CN(CC(=O)Nc1c(Cl)cccc1Cl)C(=O)c1ccncc1,-0.71% (inactive)
19,CN1CCN(/N=C2/C(=O)Nc3ccc([N+](=O)[O-])cc32)CC1,11.2% (active)
20,O=C(CSc1nc2sc3c(c2c(=O)n1-c1ccccc1)CCCC3)NN=Cc1ccc(OCc2ccccc2)cc1,0.03% (inactive)
21,CC1(C)Cc2c(sc(NC(=O)C(=O)N3CCOCC3)c2C#N)CO1,-1.21% (inactive)
22,COc1cc(NS(=O)(=O)c2ccc(NC(C)=O)cc2)cc(OC)c1,0.52% (inactive)

row,Compound,inhibition
1,COc1c(O)cc2oc(-c3ccc(O)c(O)c3)cc(=O)c2c1O,29.5% (active)
2,COc1ccc([N+](=O)[O-])cc1N(CC(=O)Nc1ccccc1C(=O)N1CCOCC1)S(C)(=O)=O,-1.27% (inactive)
3,O=C1CCC/C=C\C[C@@H](CC(=O)N(CCO)Cc2ccccc2)C(=O)NCCO1,3.07% (inactive)
4,N/C(=N\OC(=O)Cc1ccc([N+](=O)[O-])cc1)c1ccccn1,5.64% (inactive)
5,CCOC(=O)N1CCN(Cc2nc(Cc3cccc(C(F)(F)F)c3)no2)CC1,1.05% (inactive)
6,COc1cccc(NC(=O)CN(C)C(=O)CSCc2nc3scc(-c4cccs4)c3c(=O)[nH]2)c1,-0.31% (inactive)
7,CCCN(CCC)C(=S)Nc1cc(C(=O)OC)ccc1C(=O)OC,-1.86% (inactive)
8,Cc1c(C(=O)OCC(=O)N2CCCC2=O)oc2ccccc12,-0.28% (inactive)
9,CC(Oc1ccccc1)C(=O)Nc1c2c(nn1-c1ccccc1)CS(=O)C2 (stereo not drawn),0.74% (inactive)
10,COc1cccc2c1CCC(NC(C)=O)C2=O (stereo not drawn),0.33% (inactive)
11,COc1cccc(CNC(=O)CNS(=O)(=O)c2ccc3nc(C)sc3c2)c1OC,-4.98% (inactive)
12,CC(C)CNC(=O)OCc1cn(Cc2ccc(F)cc2)nn1,-1.2% (inactive)
13,COc1cccc(CNC(=O)COC(=O)CN2C(=O)NC3(CCCCC3C)C2=O)c1 (stereo not drawn),1.52% (inactive)
14,COc1ccc(C(C(=O)Nc2c(C)cccc2C)N2CCN(c3ccc(C)cc3)CC2)cc1 (stereo not drawn),23.2% (active)
15,COc1cc(S(=O)(=O)N2CCN(C(=O)C3CC3)CC2)ccc1NC(C)=O,4.21% (inactive)
16,COC(=O)C1=C(C)N(c2ccc(Br)cc2)C(=O)/C1=C\c1ccco1,4.92% (inactive)
17,O=C(CSc1ccc([N+](=O)[O-])cn1)Nc1ccc(N2CCOCC2)c(Cl)c1,4.47% (inactive)
18,CCOC(=O)N1CCN(C(=O)c2ccccc2N(Cc2ccccc2)S(=O)(=O)c2ccc(OC)cc2)CC1,-1.48% (inactive)
19,Cc1ccc(S(=O)(=O)N(C)C)cc1NC(=O)COC(=O)c1c(C)noc1C,-2.07% (inactive)
20,NC(=O)COC(=O)c1ccc2c(c1)C(=O)N(Cc1ccco1)C2=O,-0.09% (inactive)
21,CC(C)(C)C1C/C(=C/c2ccco2)C(=O)/C(=C/c2ccco2)C1 (stereo not drawn),32.6% (active)
22,CCC1CCCCN1CCCNC(=O)C1CCC(Cn2c(=O)[nH]c3ccccc3c2=O)CC1 (stereo not drawn),0.83% (inactive)
